Experimental data from PubChem BioAssay (Tox21).
Inconclusive results are not listed. Active and inactive are the calls of the source. Calls come from the whole dose curve.

Each compound was assayed against Vitamin D3 receptor (Homo sapiens) (UniProt P11473) (assay: qHTS assay to identify small molecule agonists of the vitamin D receptor (VDR) signaling pathway (AID 743222)). Conditions: HEK293T VDR-UAS-bla, beta-lactamase FRET ratio, 16 h; series mostly up to 63.5 µM.
Description: National Center for Advancing Translational Sciences [NCATS]
NIH Chemical Genomics Center [NCGC]
U.S. Environmental Protection Agency [EPA]
National Institutes of Environmental Health Sciences [NIEHS]
National Toxicology Program [NTP]
U.S. Food and Drug Administration [FDA]
The vitamin D receptor (VDR), a member of nuclear hormone receptor superfamily, plays a critical role in calcium homeostasis and bone metabolism. It is also involved in cell differentiation and growth, and thrombogenicity.
Tox21 Assay Protocol Summary:
VDR-bla cells were dispensed at 2,000 cells/6 uL/well into black wall/clear-bottom 1536-well plates using a Multidrop Combi (Thermo Fisher Scientific, Waltham, MA) dispenser. After the assay plates were incubated at a 37C and 5% CO2 for 4 h, 23 nL of compounds dissolved in DMSO, positive controls or DMSO only was transferred to the assay plate by a Pintool station (Kalypsys, San Diego, CA). The plates were incubated at 37C and 5% CO2 for 16 h. After 1 uL of LiveBLAzerTM B/G FRET substrate was added using a Bioraptr Flying Reagent Dispenser (FRD) workstation (Beckman Coulter, Indianapolis, IN, USA), the plates were incubated at room temperature for 2 h, and fluorescence intensity was measured by an Envision plate reader (PerkinElmer, Shelton, CT).

Vitamin D3 receptor (Homo sapiens), sequence (P11473 whole entry, looked up): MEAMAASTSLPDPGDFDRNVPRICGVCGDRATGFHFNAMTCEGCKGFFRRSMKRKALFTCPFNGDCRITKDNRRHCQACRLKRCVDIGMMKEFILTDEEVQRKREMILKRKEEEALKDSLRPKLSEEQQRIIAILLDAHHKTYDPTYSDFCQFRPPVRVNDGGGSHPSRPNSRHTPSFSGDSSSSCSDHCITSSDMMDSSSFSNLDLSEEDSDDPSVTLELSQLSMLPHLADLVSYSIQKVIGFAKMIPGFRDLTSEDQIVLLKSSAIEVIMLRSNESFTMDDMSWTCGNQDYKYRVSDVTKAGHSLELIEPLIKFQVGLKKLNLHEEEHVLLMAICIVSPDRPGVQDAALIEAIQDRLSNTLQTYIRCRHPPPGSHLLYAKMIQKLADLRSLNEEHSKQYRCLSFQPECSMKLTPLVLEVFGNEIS

| SMILES | outcome |
| --- | --- |
| Cc1cc2c(s1)Nc1ccccc1N=C2N1CCN(C)CC1 | inactive |
| CCN(O)CC | inactive |
| CCN(CCCc1ccccc1)CCCc1ccccc1 | inactive |
| C1CCOC1 | inactive |
| N#Cc1ccc(C(c2ccc(C#N)cc2)n2cncn2)cc1 | inactive |
| O=C1CCC(C2CCCCC2)CC1 | inactive |
| CC(=O)O[C@H]1CC[C@@]2(C)C(=CC[C@@H]3[C@@H]2CC[C@]2(C)C(C(C)=O)=CC[C@@H]32)C1 | inactive |
| O=C1N(c2ccccc2)c2ccccc2C1(Cc1ccncc1)Cc1ccncc1 | inactive |
| CCCCNC(=S)NCCCC | inactive |
| CCOC(=O)COc1ccc2c(c1)CC(NCC(O)c1cccc(Cl)c1)CC2 (stereo not given) | inactive |
| CCCCCCCCCC#N | inactive |
| CC(=O)N(CC(O)CN(C(C)=O)c1c(I)c(C(=O)NCC(O)CO)c(I)c(C(=O)NCC(O)CO)c1I)c1c(I)c(C(=O)NCC(O)CO)c(I)c(C(=O)NCC(O)CO)c1I (stereo not given) | inactive |
| CC(C)=CCC[C@](C)(O)[C@@H]1CC=C(C)CC1 | inactive |
| Cc1cc(S(=O)(=O)O)c(N)cc1Cl | inactive |
| CCCCN1C[C@H](O)[C@@H](O)[C@H](O)[C@H]1CO | inactive |
| CCCNC(C)(C)COC(=O)c1ccccc1 | inactive |
| C=C(C)C(=O)OCCOP(=O)(O)O | inactive |
| O=C1C=CC(=O)O1 | inactive |
| CCC/C=C/CO | inactive |
| NS(=O)(=O)c1cc(-c2nn[nH]n2)c(NCc2cccs2)cc1Cl | inactive |

| SMILES | outcome |
| --- | --- |
| CCc1cc2cc(OC)c(OC)cc2c(Cc2ccccc2)n1 | inactive |
| COc1cc(N)c(Cl)cc1C(=O)NC1CCN(Cc2ccccc2)CC1 | inactive |
| C1CSCCS1 | inactive |
| CC(C)OC(C)C | inactive |
| CC(C)C(=O)OCC(C)(C)C(O)C(C)C (stereo not given) | inactive |
| CC(=O)OC(C)OC(C)=O | inactive |
| O=C(Cl)c1cccc([N+](=O)[O-])c1 | inactive |
| CN1CCN(C2=Nc3cc(F)ccc3Cc3ccccc32)CC1 | inactive |
| Cc1cc2nc(N)sc2cc1C | inactive |
| O=Cc1ccc(F)c(Br)c1 | inactive |
| Clc1cccc(-c2cc(Cl)cc(Cl)c2)c1 | inactive |
| Cc1ccc(C)c(N)c1 | inactive |
| CC(C)CCCCCCc1ccc(OCCOCCO)cc1 | inactive |
| Cc1ncc(CO)c(CN)c1O | inactive |
| CC(C)(CO)[C@@H](O)C(=O)NCCC(=O)O | inactive |
| COc1ccc(Nc2ccc(OC)cc2)cc1 | inactive |
| OCc1c2ccccc2cc2ccccc12 | inactive |
| CC/C=C\CCOC(=O)CCCCC | inactive |
| CCCOCCC | inactive |
| CO[C@@]1(NC(=O)CSCC#N)C(=O)N2C(C(=O)O)=C(CSc3nnnn3C)CS[C@@H]21 | inactive |
